An excerpt weighted towards active compounds, which were near 2.4% of everything screened.
D2 PAM-1: D2 dopamine receptor (human) potentiation. P14416. HEK293 T-REx D2, calcium flux, EC20 dopamine potentiation. potentiation, % at 10 µM. hit rate 0.34% among 340,000. AID 485347;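 active means potentiation over 3 SD above the plate norm, cut at about 30% in these data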; further: 0% is about no effect
Target sequence (P14416 whole entry, looked up): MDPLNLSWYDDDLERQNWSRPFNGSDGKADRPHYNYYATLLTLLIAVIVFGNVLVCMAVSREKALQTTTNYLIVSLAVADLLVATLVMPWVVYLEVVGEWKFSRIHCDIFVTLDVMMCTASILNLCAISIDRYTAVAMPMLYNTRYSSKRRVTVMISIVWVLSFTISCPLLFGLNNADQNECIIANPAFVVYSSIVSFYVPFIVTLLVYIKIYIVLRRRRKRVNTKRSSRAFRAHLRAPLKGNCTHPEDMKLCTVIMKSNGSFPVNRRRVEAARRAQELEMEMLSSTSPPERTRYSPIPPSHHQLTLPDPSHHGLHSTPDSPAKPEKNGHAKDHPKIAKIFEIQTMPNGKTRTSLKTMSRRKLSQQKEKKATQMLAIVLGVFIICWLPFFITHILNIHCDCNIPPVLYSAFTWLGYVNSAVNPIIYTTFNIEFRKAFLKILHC
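Tetracycline-induced HEK293 T-REx cells force-coupled to calcium signalling expressed D2; compounds were pin-added after a 10 s baseline, read kinetically 180 s, then an EC20 dopamine challenge followed with a further 180 s calcium read.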
D2 antag: D2 dopamine receptor (human) antagonism | HEK293 TREx D2 cells, calcium flux, dopamine EC80 | hit rate 2% among 340,000 | inhibition, % at 10 µM; in the data active means inhibition above about 30%; inactive means below that, where a call was filed; further: 0% is about no effect
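HEK293 T-REx D2 cells, tet-induced, calcium dye no-wash. Cpd pintool add, 180 s kinetic, then EC80 DA, 180 s kinetic. Ca flux read.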
D2 PAM-2: human D2 receptor positive allosteric modulation | P14416 | DiscoveRx D2 beta-arrestin cells, luminescence, 90 min; 100% = 57 uM dopamine signal | potentiation, % (no concentration beside the values) | hit rate 0.23% among 360,000; in the data active means potentiation above about 50%; inconclusive means mostly about 30% to 49%
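D2 cells co-treated with compound plus 50 nM dopamine (EC20) for 90 min at 37 deg C to detect potentiation. Beta-arrestin recruitment was read as enzyme-fragment luminescence after 1 h at ambient temperature. Full response was set by 57 uM dopamine.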
D2 ag-1: agonists of human D2 dopamine receptor (beta-arrestin) | AID 624465 | DiscoveRx PathHunter D2 beta-arrestin, luminescence, 90 min; 100% = 57 uM dopamine signal | activation, % (test concentration not listed) | hit rate 0.084% among 360,000 | P14416; in the data active means activation above about 40%; inconclusive means between about 15% and that limit
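Agonist mode: compounds alone added to overnight-plated D2 PathHunter cells for 90 min at 37 C, with 57 uM final dopamine (EC100) defining full response. Beta-arrestin recruitment detected by chemiluminescent reagent, read after 1 h at ambient temperature.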
D2 ag-2: activates the human D2 dopamine receptor; P14416; HEK293 T-REx D2 cells, calcium flux agonist mode; activation, % at 2 µM; hit rate 0.53% among 340,000;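 active means activation over 3 SD above normal in the single-dose calcium agonist read, cut at about 30% in these data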; further: 0% is about no effect
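Tetracycline-induced HEK293 Trex cells with D2 receptor force-coupled to calcium signaling, plated overnight at 30 C and loaded with no-wash calcium dye. Calcium flux read kinetically for 180 s after compound addition; responses flag agonists.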
* hit, by the source's call; ? = inconclusive; . = no result given.

SMILES | D2 PAM-1 | D2 antag | D2 PAM-2 | D2 ag-1 | D2 ag-2
CCCCNC(=O)CCC(=O)Nc1ccc2nc(N3CCN(C)CC3)cc(C)c2c1 | 7 | -8 | -10 | -5 | 0
CC(C)(C)c1ccc(C(=O)Nc2ccc([N+](=O)[O-])cn2)cc1 | -27 | 36* | -27 | -2 | 0
COC(=O)c1cc2c(=O)c3ccccc3oc2nc1/C=C/N(C)C | 13 | 8 | -1 | 6 | 40*
O=C(O)c1ccc2c(c1)OCCOCCOCCOCCOCCO2 | -5 | -22 | -7 | -2 | -1
CCOC(=O)c1c(C)oc2c1c(C(c1cccnc1)N1CCCCC1)c(O)c1ccccc12 (stereo unspecified) | -3 | -2 | 102* | ? | 0
COc1ccc(CCn2c(C3CCCCC3)nc3c(c(=O)c4ccccc4n3C)c2=O)cc1 | -7 | 18 | -8 | -4 | 10
CN(C(=O)Nc1ccccc1)C1CCCc2ccccc21 (stereo unspecified) | 5 | 30* | -4 | -5 | -1
COc1ccc(OC)c(-c2cc(C(=O)Nc3cc(C)on3)no2)c1 | -40 | 38* | -19 | -2 | -1
CCOC(=O)c1c(-c2ccccc2)csc1NC(=O)c1cc(-c2ccccc2OC)on1 | . | . | -5 | -3 | .
O=C(O)c1cccc(-n2c(-c3cnccn3)n[nH]c2=S)c1 | -15 | 30* | -7 | 1 | 2
CC(=O)c1cccc(OCC(O)CNCC2CCCCC2)c1 (stereo unspecified) | -18 | -14 | -13 | 2 | 0
COc1ccc([N+](=O)[O-])cc1NC(=S)NC(NC(=O)Cc1ccc(OC)c(OC)c1)C(Cl)(Cl)Cl (stereo unspecified) | -18 | 74* | -27 | -4 | -1
CC(C)CCOc1ccc(C(=O)NCC2OCCc3ccccc32)cc1 (stereo unspecified) | -4 | . | . | . | -2
Cc1ccc(NC(=O)c2ccc(=O)n(CC(=O)Nc3ccccc3)n2)cc1 | 4 | -12 | -7 | -5 | 1
Cc1ccc(C2CC2/C(=N/O)c2ccc(F)cc2)cc1 (stereo unspecified) | -7 | 34* | 11 | 1 | 0
COc1ccccc1NC(=O)CN1CCN(CC(=O)Nc2ccc(F)cc2)CC1 | -2 | 4 | -5 | -3 | 0
O=C(COC(=O)/C=C/c1ccc(OC(F)F)cc1)NC(=O)NC1CCCCC1 | . | . | -3 | -1 | .
Cn1c(CSCc2ccccc2Cl)nnc1SCC(=O)Nc1nccs1 | 11 | 60* | -2 | 1 | 0
CC(CN(C)C)CN1c2ccccc2CCc2ccccc21 (stereo unspecified) | -24 | 73* | -5 | -8 | 4
CCNC(=O)C1(C)CCCN1C(=O)c1cc(OC)c(OC)c(OC)c1 (stereo unspecified) | . | . | -1 | -7 | .
CCn1c(Cc2ccccc2)nnc1SCC(=O)Nc1ccccc1O | 3 | 40* | 2 | 5 | -1
Cc1ccccc1C(C(=O)NC1CCCC1)N(C(=O)CNC(=O)c1ccco1)c1cccnc1 (stereo unspecified) | 1 | 51* | . | . | 1
CCOCCCn1c(SCC(=O)OCC)nc2c(sc3ccccc32)c1=O | -3 | . | . | . | 0
Cc1nc2ccc(NC(=O)COc3ccccc3)cc2s1 | -1 | 3 | -5 | 1 | 1
CCN(CC)S(=O)(=O)c1ccc(NC(=O)c2ccc(CN3CCOCC3)cc2)cc1 | 30* | 8 | -10 | 0 | 1
SMILES | D2 PAM-1 | D2 antag | D2 PAM-2 | D2 ag-1 | D2 ag-2
C=CCOC(=O)C1=C(C)OC(N)=C(C#N)C1c1c(C)nn(-c2ccccc2)c1Cl (stereo unspecified) | -10 | 44* | -14 | 0 | 0
Cc1ccc(CC(=O)Nc2ccc(F)c([N+](=O)[O-])c2)cc1C | -8 | 42* | -9 | -3 | 2
COc1cc(OC)cc(C(=O)NCCSC2CCCCC2)c1 | -7 | 14 | -18 | 0 | -1
COC(=O)C1C(=O)NC(SC)=C(C#N)C1c1ccccc1 (stereo unspecified) | 34* | 2 | 0 | -1 | 0
CN=C1CC(C)(C)CC(=O)/C1=C(/O)CCCN1C(=O)c2ccccc2C1=O | -10 | 8 | -2 | -3 | 0
Nc1nc(Cl)nc2c1ncn2[C@@H]1O[C@H](CO)[C@@H](O)[C@H]1O | 12 | 37* | -17 | 2 | 4
O=C(COC(=O)C1(c2ccccc2)CC1)N1CCN(c2ccc(F)cc2)CC1 | 15 | 35* | -11 | -1 | 0
CCNc1nc(N)c(C(=C(C#N)C#N)c2ccccc2)s1 | -18 | 45* | -39 | -3 | -1
CNc1oc(-c2cccs2)nc1C#N | . | . | 9 | 0 | .
CS(=O)(=O)c1ccccc1-c1nnc(NC(=O)c2ccc3ncsc3c2)o1 | -9 | -9 | -2 | -3 | 0
O=c1[nH]c2ccccc2n1CCCN1CCCCC1 | -21 | 20 | -20 | 1 | 0
N#CC1=C(N)Oc2n[nH]c(-c3cccnc3)c2C1c1ccc([N+](=O)[O-])o1 (stereo unspecified) | 6 | 8 | 55* | 9 | 1
CCC1CCCN1Cn1cnc2c([nH]c3ccc(OC)cc32)c1=O (stereo unspecified) | 35* | -15 | -21 | 2 | -1
COc1cccc(C(=O)O/N=C(\N)c2ccccn2)c1 | -2 | -8 | 55* | 13 | 1
COCc1cc(=O)n2[nH]c(SCc3ccccc3)nc2n1 | 2 | 5 | -20 | -4 | -1
CCOC(=O)Cn1ncc(-c2ccccc2)c1N | -6 | 57* | 20 | -2 | 0
CC(C)c1ccccc1NC(=S)NC1CCN(Cc2ccccc2)CC1 | -27 | 96* | -14 | -5 | 1
O=C1CC(C(=O)Nc2ccccc2)N=C(N2CCOCC2)N1 (stereo unspecified) | 4 | -26 | -12 | -5 | 0
CC1(C(=O)Nc2ccccc2Br)CCN1C(=O)Cc1ccccc1Cl (stereo unspecified) | . | . | 1 | 4 | .
CC(=O)N1CCC2(CC1)OC(=O)C(C)=C2C(=O)NCc1ccc(Cl)cc1 | -12 | . | . | . | 1
COc1ccc(C)cc1NC(=O)c1cc2c(=O)n3ccccc3nc2n1C | 11 | 13 | 2 | 0 | 1
CCOc1nc(NCCO)nc(NCCC2=CCCCC2)n1 | 49* | -15 | -5 | -2 | 0
O=C(c1ccccc1Cl)N(Cc1ccco1)c1ccccn1 | 6 | . | . | . | 1
Cc1oc(C)c2c(=O)cc(-c3ccc4c(c3)OCO4)cc(OC(=O)c3cccc(Br)c3)c12 | 6 | . | . | . | .
COc1cccc(NC(=S)N(CCCN2CCC(C)CC2)Cc2cccs2)c1 | -35 | 59* | -17 | -3 | 2
CCC(C)NC(=O)c1c(-c2ccccc2)c(-c2ccccc2)nn(C)c1=O (stereo unspecified) | 6 | . | . | . | 0
COc1ccc(C(C(=O)NC2CCCC2)N(C(=O)c2ccoc2C)c2ccc(C)cc2)cc1 (stereo unspecified) | -4 | 50* | -17 | -1 | -1
O=C(NCCc1csc2nc(-c3ccccc3F)nn12)C(=O)Nc1cc(F)ccc1F | -5 | . | . | . | 0
O=C(NNC(=S)NC(=O)C12CC3CC(CC(C3)C1)C2)c1ccncc1 | -20 | 18 | -38 | -9 | 66*
Cc1cccc(NC(=S)N(CCCN2CCOCC2)C(C)c2cc3ccccc3o2)c1 (stereo unspecified) | -10 | 35* | -17 | -7 | 0

Source: PubChem (National Center for Advancing Translational Sciences (NCATS))
